The list is not random: actives were taken first. Their share in the collection is about 1.1%.
VLA-4 inh – inhibition in a human VLA-4 binding assay; P13612; 330,000 compounds, 0.2% hits; VLA-4 expressing cells, ligand binding flow cytometry; AID 2557; inhibition, % (about 7 µM as worked out from the volumes in the protocol); in the data active = inhibition above about 50%
Granule exo inh – blocks lytic granule exocytosis; inhibition, % at 10 µM; TALL-104 LAMP-1 surface exposure, flow cytometry; cells stimulated with thapsigargin and PMA; AID 651702; 360,000 compounds, 0.66% hits;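 active = inhibition above about 55%, limit read from the data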
CaV13 FRET inh – Primary screen for inhibitors of IQ motif and Ca2+-dependent inactivation inhibitor domain binding in CACNA1D, Förster resonance energy transfer in living cells, …. 340,000 compounds, 0.098% hits. HEK cells, CFP/YFP FRET ICDI-IQ, plate reader, 10 min; percent FRET-ratio fall versus neutral wells. AID 743397. inhibition, % at 12.3 µM;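 active = mean replicate inhibition of at least 30% and at least 1% of replicates passing that level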;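 also: 0% = median of the neutral control wells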
ABCB6 inh MLPCN – blocks the human ABCB6 transporter; K562-ABCB6 porphyrin accumulation, flow cytometry, 1 h; stronger effect = lower value; fluorescence ratio to DMSO, % at 10 µM; 360,000 compounds, 0.19% hits; Q9NP58;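 active = fluorescence ratio to DMSO below 75%, the collection mean minus 3 SD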;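 also: signal is porphyrin accumulated inside mitochondria; 100% equals median channel fluorescence of DMSO control wells; lower ratio means ABCB6 inhibition with less porphyrin fluorescence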
Target sequence (Q9NP58 whole entry, looked up): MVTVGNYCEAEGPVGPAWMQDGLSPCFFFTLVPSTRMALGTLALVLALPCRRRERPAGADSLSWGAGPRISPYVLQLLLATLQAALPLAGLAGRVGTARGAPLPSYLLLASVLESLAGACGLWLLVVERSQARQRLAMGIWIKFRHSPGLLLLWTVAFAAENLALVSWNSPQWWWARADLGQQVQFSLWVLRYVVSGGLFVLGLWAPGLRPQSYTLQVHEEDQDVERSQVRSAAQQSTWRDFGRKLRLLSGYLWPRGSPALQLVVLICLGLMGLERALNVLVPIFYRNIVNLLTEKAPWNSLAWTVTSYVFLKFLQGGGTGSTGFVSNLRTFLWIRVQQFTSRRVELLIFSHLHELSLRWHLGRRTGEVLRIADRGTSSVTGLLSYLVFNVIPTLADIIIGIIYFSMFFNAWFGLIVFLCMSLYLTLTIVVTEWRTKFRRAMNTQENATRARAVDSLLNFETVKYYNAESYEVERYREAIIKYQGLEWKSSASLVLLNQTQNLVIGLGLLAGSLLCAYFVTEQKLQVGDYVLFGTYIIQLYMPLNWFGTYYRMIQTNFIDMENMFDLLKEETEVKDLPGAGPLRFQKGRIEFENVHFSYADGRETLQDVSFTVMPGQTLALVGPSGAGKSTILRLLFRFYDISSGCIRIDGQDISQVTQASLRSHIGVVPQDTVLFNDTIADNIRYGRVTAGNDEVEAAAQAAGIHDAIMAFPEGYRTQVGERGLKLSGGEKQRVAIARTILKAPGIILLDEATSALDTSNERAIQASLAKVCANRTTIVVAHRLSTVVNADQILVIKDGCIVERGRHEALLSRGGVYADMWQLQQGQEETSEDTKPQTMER
VLA-4 mod pick – human VLA-4 allosteric modulation in cherry picked compounds; shares compounds with VLA-4 inh; U937 cells, HUTS-21 LIBS mAb binding, flow cytometry; LDV ligand present at threefold Kd; 1,300 compounds, 2% hits; inhibition, % at 6.7 µM; AID 2813; in the data active = inhibition above about 40%;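 also: 0% = ligand without compound and 100% = no ligand background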
Active calls of the source: *.

Cc1ccc2c(c1)N(CC(=O)NCC(C)c1ccccc1)C(=O)c1cccnc1O2 (stereo not given) was read as VLA-4 inh 53*, Granule exo inh 1, CaV13 FRET inh -9, ABCB6 inh MLPCN 102 and VLA-4 mod pick 3.
CS(=O)(=O)N(CC(=O)N1CCCC1)c1cccc(F)c1 was read as VLA-4 inh -7, Granule exo inh -9, CaV13 FRET inh -7 and ABCB6 inh MLPCN 101.
For Cc1ccc(S(=O)(=O)N2[C@@H](c3ccc(F)cc3)C(C(=O)O)=C[C@H]2CC2CCCC2)cc1 the results were VLA-4 inh -24, Granule exo inh -2, CaV13 FRET inh -6, ABCB6 inh MLPCN 104 and VLA-4 mod pick 0.
COc1ccc(S(=O)(=O)CC(=O)c2cc(C)c(O)c(C)c2)cc1 was read as VLA-4 inh 50*, Granule exo inh 8, CaV13 FRET inh -4, ABCB6 inh MLPCN 94 and VLA-4 mod pick -10.
`Cn1nnnc1SCC(=O)N1CCN(S(=O)(=O)c2ccccc2)CC1` gave VLA-4 inh 51*, Granule exo inh 18, CaV13 FRET inh -21, ABCB6 inh MLPCN 97 and VLA-4 mod pick 5.
CC(=O)OCCCNc1cc(Sc2ccc(C)cc2)c2nonc2c1[N+](=O)[O-] was read as VLA-4 inh 2, Granule exo inh 2, CaV13 FRET inh -5 and ABCB6 inh MLPCN 95.
Screening CCSc1nnc(NC(=O)[C@@H](NC(=O)c2ccccc2F)C(C)C)s1 returned VLA-4 inh -1, Granule exo inh 1, CaV13 FRET inh -3 and ABCB6 inh MLPCN 102.
`COc1ccc(OCCN2CCOCC2)cc1` gave VLA-4 inh 8, Granule exo inh 0, CaV13 FRET inh 13 and ABCB6 inh MLPCN 98.
COC(=O)c1cccc(-n2c(=O)n(Cc3ccccc3)c(=O)c3[nH]cnc32)c1C was read as VLA-4 inh -12, Granule exo inh -4, CaV13 FRET inh -18 and ABCB6 inh MLPCN 100.
For CC(C)(C)OC(=O)n1cc(C(=O)c2ccccc2O)cn1 the results were VLA-4 inh 50*, Granule exo inh 20, CaV13 FRET inh -2, ABCB6 inh MLPCN 101 and VLA-4 mod pick 7.
N#Cc1ccccc1NC(=O)CSc1nnc(-c2ccccc2)n1-c1ccccc1 was read as VLA-4 inh 12, Granule exo inh -2, CaV13 FRET inh -4 and ABCB6 inh MLPCN 91.
COc1cc(NS(=O)(=O)c2ccc(N)cc2)ncn1 was read as VLA-4 inh 63* and VLA-4 mod pick -4.
Screening O=C(CCC1CCN(C(=O)Cc2c(F)cccc2F)CC1)NC1CC1 returned VLA-4 inh -93, Granule exo inh -1, CaV13 FRET inh -2 and ABCB6 inh MLPCN 99.
Screening COc1ccc(C2c3ccc4ccccc4c3Oc3ncn(CCCN(C)C)c(=N)c32)cc1 (stereo not given) returned VLA-4 inh 45, Granule exo inh 1, CaV13 FRET inh -4, ABCB6 inh MLPCN 108 and VLA-4 mod pick 27.
`Cc1cc(C)n(-c2nc3c(c(=O)[nH]c(=O)n3C)n2Cc2cccc(Br)c2)n1` gave VLA-4 inh 54*, Granule exo inh 0, CaV13 FRET inh 0, ABCB6 inh MLPCN 100 and VLA-4 mod pick 6.
`COc1ccc(NC(=O)Cn2c(=O)oc3cc(Cl)ccc32)c(OC)c1` gave VLA-4 inh 5, Granule exo inh inconclusive, CaV13 FRET inh -20, ABCB6 inh MLPCN 92 and VLA-4 mod pick 0.
For O=C(Cn1c(=O)oc2ccccc21)Nc1ccc(Br)cc1 the results were VLA-4 inh 2, Granule exo inh -7, CaV13 FRET inh -13, ABCB6 inh MLPCN 91 and VLA-4 mod pick 3.
COc1cc2c(cc1OC)C(c1ccc(OC)c(OC)c1OC)CC(=O)N2 (stereo not given) was read as VLA-4 inh 0, Granule exo inh 6, CaV13 FRET inh -20, ABCB6 inh MLPCN 99 and VLA-4 mod pick 1.
CC(=O)c1c(C)[nH]c(C(=O)CSc2nnc(C3CCCCC3)n2N)c1C was read as VLA-4 inh 52*, Granule exo inh -1, CaV13 FRET inh -5, ABCB6 inh MLPCN 92 and VLA-4 mod pick 4.
`O=C(NCCOc1ccccc1)C(=O)c1c[nH]c2ccccc12` gave VLA-4 inh -14, Granule exo inh 0, CaV13 FRET inh -3 and ABCB6 inh MLPCN 100.
`CN(C)CCCn1c(SCC(=O)N2c3ccccc3Sc3ccccc32)nc2ccccc2c1=O` gave VLA-4 inh 53*, Granule exo inh 33, CaV13 FRET inh -3, ABCB6 inh MLPCN 95 and VLA-4 mod pick 0.
COc1ccccc1C1CCN(Cc2ccc(Cl)cc2Cl)CC1 was read as VLA-4 inh -3, Granule exo inh -13, CaV13 FRET inh -5 and ABCB6 inh MLPCN 97.
